The structures appear in SMILES notation. About 83,000 compounds went through this panel and 20% of them were active in at least one assay; those are over-represented in the sample as a whole.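 A percent growth of 40 corresponds to 60% growth inhibition; 0 means no net growth; -100 means all cells died. Active threshold: below 10.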 Activity calls are given as the source filed them.

One experiment concerns HCT-15 colon. In words: NCI-60 one-dose screen, 48 h (100 = growth as untreated, 0 = no growth, -100 = all killed). To be noted: 10 µM unless noted.
Consider `CCNC(=O)CCCCC(=O)c1c(C)[nH]c(/C=C2\N=C(c3ccc[nH]3)C=C2OC)c1C`, for which the growth is -39.8% (active).
Consider `CC(=O)OCC1OC(OCC2OC(OC(C)=O)C(OC(C)=O)C(OC(C)=O)C2OC(C)=O)C(OC(C)=O)C(OC(C)=O)C1OC(C)=O` (stereo unspecified), for which the growth is 96.7% (inactive).
Same read-out and setting: the figure for `Clc1ccc([I+]c2ccc(Cl)cc2Cl)c(Cl)c1` is 30.2% (inactive).
For the compound `CCC(=O)Oc1cc(/C=C/C(=O)O[C@H]2C[C@H]3CN4CCc5c([nH]c6cc(OC)ccc56)[C@@H]4C[C@@H]3[C@@H](C(=O)OC)[C@@H]2OC)ccc1OC`, the growth was 59.8% (inactive).
`COC1=CC(c2ccc[nH]2)=N/C1=C\c1[nH]c(C)c(C(=O)CCCCC(=O)NCc2ccccc2)c1C`: the growth was -19.5% (active).
Same read-out and setting: the figure for `COc1ccc(-c2nnc(COc3ccc(NS(=O)(=O)c4ccc(OC)cc4)cc3F)o2)cc1` is 85.1% (inactive); for `CN1CCN(c2ccc3cc(-c4nc5ccccc5[nH]4)c(=O)oc3c2)CC1` it is 91% (inactive).
On to `CCC1=C[C@@H]2CN(C1)Cc1c([nH]c3ccccc13)[C@@](C(=O)OC)(c1cc3c(cc1OC)N(C=O)[C@H]1[C@@](O)(C(=O)OC)[C@H](OC(C)=O)[C@]4(CC)[C@@H]5C[C@@H]5CN5CC[C@]31[C@@H]54)C2`, for which the growth was 10.3% (inactive).
For the compound `O=S(=O)(c1ccccc1)n1ccc(-c2ccc3c(c2)CCO3)n1`, the growth is 92.8% (inactive).
The same measure, in the same setting: the figure for `COC1=CC(c2ccc[nH]2)=N/C1=C\c1[nH]c(C)c(CCCn2cc(CCCCCCCCC[C@@H]3Cc4cc(O)ccc4C4CC[C@]5(C)[C@@H](O)CC[C@H]5C43)nn2)c1C` (stereo partly specified) is 35% (inactive); for `CCn1cc(C(=O)O)c(=O)c2cc(F)c(N3CCN(S(=O)(=O)c4ccc(OC)c(OC)c4)CC3)cc21` it is 102% (inactive).
As for `COc1cc2nc(SCc3cc(OC)c(OC)c(OC)c3)n(Cc3ccccc3)c(=O)c2cc1OC`, the growth was 20.1% (inactive).
Same read-out and setting: with `O=[N+]([O-])c1cc(S(=O)(=O)OCC2CO2)ccc1Cl` (stereo unspecified) the figure was 93.4% (inactive).
The same measure, in the same setting: with `Nc1c(C(=O)Nc2ccccc2)sc2nc3c(cc12)CCC3` the figure was 55.7% (inactive); with `COc1ccc([N+](=O)[O-])c(/C=C/C(=O)c2ccccn2)c1`, 57.5% (inactive); with `CC(C(=O)n1cc(-c2ccccc2)c(-c2ccccc2)c1)c1ccccc1` (stereo unspecified), 112% (inactive).
Same read-out and setting: the figure for `CCNCc1ccncc1` is 104% (inactive).
In the case of `NCCSC(c1ccccc1)(c1ccccc1)c1ccccc1`, the growth was 24.9% (inactive).
As to `O=C(O)c1ccc(-n2c(=O)c3ccccc3c3ccccc3c2=O)cc1`, the growth was 104% (inactive).
On to `COc1cc(/C=C2\C=C(c3ccc(F)cc3)N(Cc3ccccc3)C2=O)cc(OC)c1OC`, for which the growth is 53.6% (inactive).
In the case of `COc1ccc(/C=C2\C(=O)N(C(=O)c3csc(NC(C)=O)n3)N=C2C)cc1`, the growth is 103% (inactive).
The same measure, in the same setting: with `COc1cccc(NC(=O)Cn2cc3c(=O)oc4ccccc4c3n2)c1` the figure was 109% (inactive).
On to `CNC(C)=O`, for which the growth was 105% (inactive).
Consider `C=C1C(=O)O[C@H]2[C@H](O)[C@@H](C)CCC/C(C)=C/CC[C@@]3(C)O[C@@H]3C[C@@H]12`, for which the growth is 96.3% (inactive).
With `CC(=O)Nc1ccc(S(=O)(=O)NC(CCC(=O)Nc2ccc(Cl)cc2)C(=O)O)cc1` (stereo unspecified), the growth was 98.9% (inactive).
Regarding `Cn1c(C(N)=O)cc2c1-c1nc(NC3CCCCC3)ncc1CCC2`, the growth was 90.5% (inactive).
Same read-out and setting: with `Cc1nc2sccn2c1-c1csc(Nc2ccccc2Cl)n1` the figure was 34.2% (inactive).
Same read-out and setting: with `Cc1ccc(Cn2c(-c3cccs3)nc3ccccc32)cc1` the figure was 81.7% (inactive).
Turning to `COC1=CC(c2ccc[nH]2)=N/C1=C\c1[nH]c(C)c(C(=O)CCCCC(=O)Nc2ccccc2)c1C`, the growth was -3.38% (active).
The same measure, in the same setting: the figure for `COc1ccc(-c2cn[nH]c2-c2cc(OC)c3c(c2)OCCO3)cc1` is 20.7% (inactive); for `COc1ccc(/C=C/c2nc(N3CCOCC3)c3cc(F)c(F)cc3n2)cc1OC` it is 36.3% (inactive); for `O=c1oc2cc(OS(=O)(=O)c3ccc(F)cc3)ccc2c2c1CCCCC2` it is 26.8% (inactive).
As for `CCn1cc(C(=O)O)c(=O)c2cc(F)c(N3CCN(S(=O)(=O)c4ccc(Cl)cc4Cl)CC3)cc21`, the growth is 7.58% (active).
On the same count and under the same terms, the figure for `O=C(CN1CCN(c2cc3c(cc2F)c(=O)c(C(=O)O)cn3C2CC2)CC1)Nc1ccc(C(=O)/C=C/c2ccccc2)cc1` is 56.8% (inactive).
On the same count and under the same terms, with `O=C(CC(O)c1ccncc1)c1ccccc1` (stereo unspecified) the figure was 36.4% (inactive).
Still for that read-out and setting: with `CCn1cc(C(=O)O)c(=O)c2cc(F)c(N3CCN(S(=O)(=O)c4cccc5ccccc45)CC3)cc21` the figure was 11.1% (inactive); with `CCN(CC)CCCC(C)N=c1cc(Nc2cc(=NC(C)CCCN(CC)CC)c3cc(OC)ccc3o2)oc2ccc(OC)cc12` (stereo unspecified), -16.7% (active); with `NC(=S)NN=C1CCCCC1`, 77.7% (inactive).

Another experiment deals with HT29 colon. Described as above. To be noted: 10 µM unless noted.
As to `CCNC(=O)CCCCC(=O)c1c(C)[nH]c(/C=C2\N=C(c3ccc[nH]3)C=C2OC)c1C`, the growth is -100% (active).
With `CC(=O)OCC1OC(OCC2OC(OC(C)=O)C(OC(C)=O)C(OC(C)=O)C2OC(C)=O)C(OC(C)=O)C(OC(C)=O)C1OC(C)=O` (stereo unspecified), the growth was 103% (inactive).
In the case of `Clc1ccc([I+]c2ccc(Cl)cc2Cl)c(Cl)c1`, the growth is -26.8% (active).
For the compound `CCC(=O)Oc1cc(/C=C/C(=O)O[C@H]2C[C@H]3CN4CCc5c([nH]c6cc(OC)ccc56)[C@@H]4C[C@@H]3[C@@H](C(=O)OC)[C@@H]2OC)ccc1OC`, the growth is -1.66% (active).
Same read-out and setting: the figure for `COC1=CC(c2ccc[nH]2)=N/C1=C\c1[nH]c(C)c(C(=O)CCCCC(=O)NCc2ccccc2)c1C` is -49% (active).
With `COc1ccc(-c2nnc(COc3ccc(NS(=O)(=O)c4ccc(OC)cc4)cc3F)o2)cc1`, the growth is 91.1% (inactive).
Still for that read-out and setting: the figure for `CN1CCN(c2ccc3cc(-c4nc5ccccc5[nH]4)c(=O)oc3c2)CC1` is 108% (inactive); for `CCC1=C[C@@H]2CN(C1)Cc1c([nH]c3ccccc13)[C@@](C(=O)OC)(c1cc3c(cc1OC)N(C=O)[C@H]1[C@@](O)(C(=O)OC)[C@H](OC(C)=O)[C@]4(CC)[C@@H]5C[C@@H]5CN5CC[C@]31[C@@H]54)C2` it is -5.12% (active); for `O=S(=O)(c1ccccc1)n1ccc(-c2ccc3c(c2)CCO3)n1` it is 92.8% (inactive).
As to `COC1=CC(c2ccc[nH]2)=N/C1=C\c1[nH]c(C)c(CCCn2cc(CCCCCCCCC[C@@H]3Cc4cc(O)ccc4C4CC[C@]5(C)[C@@H](O)CC[C@H]5C43)nn2)c1C` (stereo partly specified), the growth is 23.6% (inactive).
Still for that read-out and setting: the figure for `CCn1cc(C(=O)O)c(=O)c2cc(F)c(N3CCN(S(=O)(=O)c4ccc(OC)c(OC)c4)CC3)cc21` is 102% (inactive); for `COc1cc2nc(SCc3cc(OC)c(OC)c(OC)c3)n(Cc3ccccc3)c(=O)c2cc1OC` it is 10.6% (inactive); for `O=[N+]([O-])c1cc(S(=O)(=O)OCC2CO2)ccc1Cl` (stereo unspecified) it is 49.7% (inactive).
As for `Nc1c(C(=O)Nc2ccccc2)sc2nc3c(cc12)CCC3`, the growth was 88% (inactive).
On the same count and under the same terms, the figure for `COc1ccc([N+](=O)[O-])c(/C=C/C(=O)c2ccccn2)c1` is 58.8% (inactive).
Same read-out and setting: with `CC(C(=O)n1cc(-c2ccccc2)c(-c2ccccc2)c1)c1ccccc1` (stereo unspecified) the figure was 107% (inactive); with `CCNCc1ccncc1`, 102% (inactive); with `NCCSC(c1ccccc1)(c1ccccc1)c1ccccc1`, 0.695% (active).
Still for that read-out and setting: with `O=C(O)c1ccc(-n2c(=O)c3ccccc3c3ccccc3c2=O)cc1` the figure was 98.5% (inactive).
Consider `COc1cc(/C=C2\C=C(c3ccc(F)cc3)N(Cc3ccccc3)C2=O)cc(OC)c1OC`, for which the growth was 78.9% (inactive).
On to `COc1ccc(/C=C2\C(=O)N(C(=O)c3csc(NC(C)=O)n3)N=C2C)cc1`, for which the growth was 98.9% (inactive).
In the case of `COc1cccc(NC(=O)Cn2cc3c(=O)oc4ccccc4c3n2)c1`, the growth was 105% (inactive).
With `CNC(C)=O`, the growth is 94.8% (inactive).
Turning to `C=C1C(=O)O[C@H]2[C@H](O)[C@@H](C)CCC/C(C)=C/CC[C@@]3(C)O[C@@H]3C[C@@H]12`, the growth is 99.6% (inactive).
`CC(=O)Nc1ccc(S(=O)(=O)NC(CCC(=O)Nc2ccc(Cl)cc2)C(=O)O)cc1` (stereo unspecified): the growth was 106% (inactive).
Same read-out and setting: the figure for `Cn1c(C(N)=O)cc2c1-c1nc(NC3CCCCC3)ncc1CCC2` is 91.4% (inactive).
The same measure, in the same setting: the figure for `Cc1nc2sccn2c1-c1csc(Nc2ccccc2Cl)n1` is 15.4% (inactive); for `Cc1ccc(Cn2c(-c3cccs3)nc3ccccc32)cc1` it is 92.7% (inactive).
As for `COC1=CC(c2ccc[nH]2)=N/C1=C\c1[nH]c(C)c(C(=O)CCCCC(=O)Nc2ccccc2)c1C`, the growth was -54.4% (active).
Still for that read-out and setting: the figure for `COc1ccc(-c2cn[nH]c2-c2cc(OC)c3c(c2)OCCO3)cc1` is 1.7% (active); for `COc1ccc(/C=C/c2nc(N3CCOCC3)c3cc(F)c(F)cc3n2)cc1OC` it is 42.4% (inactive); for `O=c1oc2cc(OS(=O)(=O)c3ccc(F)cc3)ccc2c2c1CCCCC2` it is 27.5% (inactive).
Still for that read-out and setting: with `CCn1cc(C(=O)O)c(=O)c2cc(F)c(N3CCN(S(=O)(=O)c4ccc(Cl)cc4Cl)CC3)cc21` the figure was 1.87% (active); with `O=C(CN1CCN(c2cc3c(cc2F)c(=O)c(C(=O)O)cn3C2CC2)CC1)Nc1ccc(C(=O)/C=C/c2ccccc2)cc1`, 11.4% (inactive).
Same read-out and setting: the figure for `O=C(CC(O)c1ccncc1)c1ccccc1` (stereo unspecified) is 32.7% (inactive); for `CCn1cc(C(=O)O)c(=O)c2cc(F)c(N3CCN(S(=O)(=O)c4cccc5ccccc45)CC3)cc21` it is 3.96% (active); for `CCN(CC)CCCC(C)N=c1cc(Nc2cc(=NC(C)CCCN(CC)CC)c3cc(OC)ccc3o2)oc2ccc(OC)cc12` (stereo unspecified) it is -42% (active).
With `NC(=S)NN=C1CCCCC1`, the growth is 47.5% (inactive).
